Measurements taken from PubChem BioAssay AID602396 (The Scripps Research Institute Molecular Screening Center, 2012).
Among all 360,000 compounds or so, about 460 (0.13%) were called active. For the sample, actives were picked, then their nearest neighbours and some compounds at random. Values without a mark were called inactive.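 The calls were made as follows: active = inhibition above the mean inhibition of all tested compounds plus 3 SD (cut at about 73% in these data); inactive = the rest.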

The compounds below were run against Nuclear receptor subfamily 5 group A member 2 (Homo sapiens) (UniProt O00482) (assay: reduction of NR5A2-driven StAR reporter activity – cell-based, luminescence, HEK293T, StAR-luciferase reporter, primary screen (AID 602396;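 also: 0% = DMSO wells and 100% = reporter-only cells lacking LRH-1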)). Settings: LRH-1 transfected, 24 h, at 3.6 µM, hits give high values.
Sequence of Nuclear receptor subfamily 5 group A member 2 (Homo sapiens) (O00482 whole entry, looked up): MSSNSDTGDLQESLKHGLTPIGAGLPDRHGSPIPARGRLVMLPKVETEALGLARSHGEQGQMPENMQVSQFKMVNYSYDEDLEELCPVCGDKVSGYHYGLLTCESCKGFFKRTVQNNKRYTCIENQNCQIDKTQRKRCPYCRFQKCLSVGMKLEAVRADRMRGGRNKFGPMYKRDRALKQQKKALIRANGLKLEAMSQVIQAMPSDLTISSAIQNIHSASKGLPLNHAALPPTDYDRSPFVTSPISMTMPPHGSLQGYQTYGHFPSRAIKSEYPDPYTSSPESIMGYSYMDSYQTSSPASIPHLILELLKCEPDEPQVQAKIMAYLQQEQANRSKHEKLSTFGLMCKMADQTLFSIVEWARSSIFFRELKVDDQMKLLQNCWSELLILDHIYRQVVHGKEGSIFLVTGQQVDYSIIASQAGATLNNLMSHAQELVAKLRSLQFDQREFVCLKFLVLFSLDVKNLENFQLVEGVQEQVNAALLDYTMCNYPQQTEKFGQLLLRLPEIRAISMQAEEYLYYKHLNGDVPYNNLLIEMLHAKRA

In order of rising inhibition:
1. Cc1ccc(-c2noc(C3CCCN(C(=O)c4cccc(Cl)c4)C3)n2)o1 (stereo not given)  -49.4%
2. Cc1noc(C)c1NC(=O)Nc1cccc2c1O[C@H](CN(C)S(=O)(=O)c1c(C)noc1C)[C@@H](C)CN([C@H](C)CO)C2=O  -28.3%
3. Cn1c(=O)c2c(nc(OCc3cccnc3)n2Cc2ccccc2)n(C)c1=O  -21.8%
4. O=C(O)C1=C(C(=O)O)C2CCC1C2  -20.2%
5. CN(C)CCCn1c(N)c(C#N)c2nc(C#N)c(C#N)nc21  -20%
6. CCN(CC)C(=O)C1=C(C)N(Cc2ccccc2)C(=O)C(CC(=O)NC(c2ccccc2)c2ccccc2)C1 (stereo not given)  -17.2%
7. Cc1ccc(/C=C/C(=O)OCC(=O)Nc2cccnc2Cl)cc1  -17.1%
8. Cc1cccc(C(=O)C(O)(c2ccccc2)C2CCCCC2=O)c1 (stereo not given)  -15.3%
9. CCc1ccc(NC(=O)CCNS(=O)(=O)c2cccs2)cc1  -12.4%
10. Cc1nc(COc2cc3oc(=O)cc(C)c3cc2Cl)cs1  -10.4%
11. CCOc1ccc(Br)cc1S(=O)(=O)Nc1ccc(C(=O)OC(C)C(=O)N(C)c2ccccc2)cc1 (stereo not given)  -9.98%
12. COC(=O)c1cn(C)c2ccc(S(=O)(=O)N3CC(C)CC(C)C3)cc2c1=O (stereo not given)  -9.25%
13. CC(=O)c1cnc(SCC(=O)O)nc1C  -8.72%
14. COCc1cc(C)n(CC(=O)NCC2CCCO2)c(=O)c1C#N (stereo not given)  -7.89%
15. CCCCCN(C(=O)NC(=O)Nc1cccc(C)c1C)S(C)(=O)=O  -7.26%
16. CCC1=NN(C(=O)Cc2ccc([N+](=O)[O-])cc2)C(O)(c2ccc(Br)cc2)C1 (stereo not given)  -7.24%
17. O=C(c1cc2ccccc2o1)N1CCN(S(=O)(=O)c2ccc(Cl)s2)CC1  -4.99%
18. CCNS(=O)(=O)c1ccc(CCC(=O)N2CCN(c3cc(Cl)ccc3C)CC2)cc1  -4.58%
19. CCn1c(C)nc2c1C(=O)c1ccccc1C2=O  -4.55%
20. Cc1ccc(-c2ccnc3nc(Sc4ncc(C(F)(F)F)cc4Cl)nn23)cc1  -3.99%
21. Cc1cc(NC(=O)CS(=O)(=O)c2cn(C)c3ccccc23)no1  -3.59%
22. CCOc1ccc(CCNC(=O)COC(=O)c2ccc(C)c(S(=O)(=O)N3CCOCC3)c2)cc1OCC  -2.87%
23. O=C(O)COc1nsnc1N1CCOCC1  -2.76%
24. Cc1ccc(C(=O)COC(=O)CCN2C(=O)C3C4CC(C(Br)C4Br)C3C2=O)cc1 (stereo not given)  -1.24%
25. CC(C)c1ccc(NC(=O)C2CCCN(S(=O)(=O)c3cccnc3)C2)cc1 (stereo not given)  -1.1%
26. CCCCn1c(=S)[nH]c2ncccc2c1=O  0.69%
27. COc1ccc(NS(=O)(=O)c2ccc(O)c(C(=O)OCC(=O)NC3CCCCC3)c2)cc1  0.7%
28. COC(=O)c1ccc(CSc2ccc(S(=O)(=O)N3CCCCC3)cn2)cc1  0.83%
29. O=C1CN(C(=O)COC(=O)c2cnc(Cl)c(Cl)c2)c2ccccc2N1  0.85%
30. CCOCCCNC(=O)c1cn(CC(C)C)c(=O)c2c1c1ccccc1n2C  0.96%
31. Cc1c(Cl)cnc(NC(=O)COC(=O)C2CCCC2)c1Cl  1.2%
32. COc1cccc(CNS(=O)(=O)c2cc3c(cc2C)n(C)c(=O)c(=O)n3C)c1  1.81%
33. Cc1cn([C@H]2C[C@H](O)[C@@H](CNC(=O)[C@H](N)Cc3cccnc3)O2)c(=O)[nH]c1=O  2.03%
34. Cc1cc(C(=O)NNC(=O)CCC2CCCCC2)c(C)o1  2.29%
35. CC(=O)Nc1ccc(NC(=O)CSc2nnnn2-c2ccccc2F)cc1  3.27%
36. Cc1cc(=O)cc(C)[nH]1  3.47%
37. CCOc1ccc(N2CC(C(=O)N/N=C/c3sccc3C)CC2=O)cc1 (stereo not given)  3.97%
38. CCN(C(=O)COC(=O)CCC(=O)c1cccs1)C1CCCCC1  4.1%
39. CCn1ccnc1CN1CCCC(C(=O)c2ccc3c4c(cccc24)CC3)C1 (stereo not given)  4.32%
40. COc1ccc(S(=O)(=O)N2CCOC23CCN(S(=O)(=O)c2ccc([N+](=O)[O-])cc2)CC3)cc1  4.75%
41. Cc1ccc(CC2CC(=O)N(c3cc(C)ccc3C)C2=O)cc1 (stereo not given)  5.12%
42. CC1CC(c2ccccc2)n2nc(NC(=O)c3cccs3)nc2N1 (stereo not given)  5.57%
43. COCCn1c(C)cc(C(=O)COC(=O)CNC(=O)c2ccco2)c1C  5.6%
44. CCOc1cc(C(=O)Nc2c(C)ccc3nsnc23)cc(OCC)c1OCC  5.78%
45. CC(C)CCC(=O)Nc1cc(S(=O)(=O)N2CCOCC2)ccc1N1CCCC1  6.05%
46. COC(=O)Cc1cnc(NC(=O)CSc2nc(C(C)C)cc(=O)[nH]2)s1  7.32%
47. Cc1cc(N2CCCC2=O)cc(C)c1S(N)(=O)=O  7.43%
48. CCCn1c(C)cc(C(=O)COC(=O)c2c(C)nn(-c3ccccc3)c2C)c1C  7.52%
49. C/C=C(/C)C(=O)O[C@@H]1c2cc3c(c4c2[C@@]2(CO4)C(=O)C(OC)=C(OC)C=C2C[C@@H](C)[C@H]1C)OCO3  8.2%
50. CN(C)S(=O)(=O)c1ccc(N2CCCC2)c(C(=O)Nc2cccc(F)c2)c1  8.36%
51. Cc1ccc(-n2c(=O)cc(N3CCN(Cc4ccccc4)CC3)[nH]c2=O)cc1  8.9%
52. N#Cc1ccc(CN2CCN(CC(=O)Nc3ccccc3C(=O)NC3CC3)CC2)cc1  9.21%
53. CC(=O)NS(=O)(=O)c1ccc2c(c1)Cc1cc(S(=O)(=O)NC(C)=O)ccc1-2  9.84%
54. O=C(NCCCn1ccnc1)C(=O)c1cn(CC(=O)N2CCCCCC2)c2ccccc12  9.94%
55. Cc1nn(-c2ccccc2)c2c1C(=O)NC(=O)C(C)(C)C2  10.2%
56. N/C(=N\S(=O)(=O)c1cc(C(F)(F)F)cc(C(F)(F)F)c1)c1cccs1  10.3%
57. CCc1ccc2[nH]c(=O)c(Cc3ccccc3)c(O)c2c1  10.4%
58. COc1ccc(Cl)cc1NS(=O)(=O)c1cccc(C(=O)NCC2CCCO2)c1 (stereo not given)  10.9%
59. COc1ccc(OCCn2ccnc2C)cc1  10.9%
60. C=CCc1cc(S(=O)(=O)c2ccc(O)c(CC=C)c2)ccc1O  11.4%
61. Cc1ccccc1/[N+]([O-])=C/c1ccncc1  13%
62. CC[C@@H]1CC2=C(C(=O)OC(C)(C)O2)[C@@H](CC)O1  13.2%
63. Cc1ccc(C)c(S(=O)(=O)Nc2cc(C)on2)c1  13.7%
64. COc1ccc(CCn2c(NN=C3CCCC3)nc3c2c(=O)[nH]c(=O)n3C)cc1  14%
65. Cc1ccc(CNC(=O)C2CCCN(S(C)(=O)=O)C2)cc1 (stereo not given)  14.4%
66. O=C(CN1CCN(S(=O)(=O)c2ccc3ccccc3c2)CC1)NC(=O)NC1CCCCC1  14.8%
67. COC1(C2=NCCN2)COc2ccccc2O1 (stereo not given)  15.1%
68. COc1ncnc2c1N=C1CC(C)(C)CC(N)=C1S2  22.7%

`Cc1ccsc1C(=O)OCC(=O)c1cc(C)n(CC2CCCO2)c1C` (stereo not given) was tested, and the inhibition was 80.7% (active).
For `OCCCNc1nccc(-c2cc(Nc3cccc(Cl)c3)ncn2)n1`, the inhibition was 96.8% (active).
